# aSyn UTR act: Activators working through SNCA 5'UTR binding (MLPCN) | actives 7.1% (n = 300,000) | activity score, % (tested at 7.5 µM), hits read low | alpha-synuclein 5'UTR reporter, activators screen; in the data active = activity score below about -60%
# Starred values were filed as active, the others as inactive. Not all results are given here.
SMILES,aSyn UTR act
Cc1ccc(NC(=O)c2ccc(CSc3nnc(C)s3)cc2)cc1,-75*
CCC1CCCCN1C(=O)c1ccc([N+](=O)[O-])o1 (configuration not stated),-79*
Cc1ccc(N(C)C(=O)c2ccc3c(Cl)c4c(nc3c2)CCC4)cc1C,-136*
COc1ccccc1Nc1nc2c(s1)CCC2,-68*
O=C(c1cc(-c2ccc(F)cc2)on1)N1CCOCC1,-111*
Cc1ccsc1C(=O)NCCc1c[nH]c2ccccc12,-123*
COc1ccc(NC(=O)c2ccc3ccccc3n2)cc1S(=O)(=O)N1CCCCC1,-122*
COc1ccc(N2CCN(S(=O)(=O)CCNC(=O)Cc3ccc([N+](=O)[O-])cc3)CC2)cc1,65
COc1ccc(-n2nc3c(N4CCC(C(=O)NCc5cccc(C)c5)CC4)nnc(C)c3c2C)cc1,70

# Bioassay records deposited in PubChem BioAssay by Broad Institute.
